According to the supplement of paper PMC10981050:
Values joined by “and” are separate entries in the source; they are usually repeats but may differ in a detail not shown here. Identical values can stand only once. Counter-ions that a name gives are not always drawn.

Legend:
Experiment in all cases: cell viability relative to vehicle control; higher = less cytotoxic
Conditions in all cases: 10 µM
[1] = test system: K562
Method in brief: (§1)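 Mutant clones made by CRISPR editing and their isogenic wild-type counterparts, from four leukaemia lines, were exposed to a single 10 µM dose of each library compound for 48 h. The supernatant was then removed and CellTiter-Glo luminescence was read. Viability was reported as percent of the on-plate vehicle control.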

[2] = test system: MARIMO
Method in brief: as §1

[3] = test system: MOLM14
Method in brief: as §1

[4] = test system: OCI-AML2
Method in brief: as §1

| SMILES | cell viability ([1]; SRSF2 genotype: SRSF2 P95H/wt) | cell viability ([1]; SRSF2 genotype: SRSF2 wt/wt) | cell viability ([2]; SRSF2 genotype: SRSF2 P95H/wt) | cell viability ([2]; SRSF2 genotype: SRSF2 wt/wt) | cell viability ([3]; SRSF2 genotype: SRSF2 P95H/wt) | cell viability ([3]; SRSF2 genotype: SRSF2 wt/wt) | cell viability ([4]; SRSF2 genotype: P95H/wt) | cell viability ([4]; SRSF2 genotype: wt/wt) |
| --- | --- | --- | --- | --- | --- | --- | --- | --- |
| O=c1cc(-c2cccc3c2Sc2ccccc2S3)oc(N2CCOCC2)c1 | 98.7% and 93.1% | 91.2% | 105% | 103% | 93.6% | 95.5% | 85.7% | 88.8% |
| COc1ccc(CCNCc2ccc(OCc3ccc(Cl)nc3)c(OC)c2)cc1OC | 85.6% and 95.4% | 89.8% | 87.4% | 95.2% | 91.9% | 99.9% | 91.4% | 83.5% |
| N#C[C@@H]1C[C@@H]2C[C@@H]2N1C(=O)[C@@H](N)C12CC3CC(CC(O)(C3)C1)C2 | 107% and 99.7% | 107% | 97.6% | 88.9% | 96.7% | 99.5% | 96.6% | 108% |
| CC1(C)Cc2c(sc(NC(=O)c3ccn[nH]3)c2C(N)=O)C(C)(C)O1 | 103% and 101% | 109% | 96.6% | 93.3% | 110% | 102% | 101% | 104% |
| COc1ccc(-n2c(SCCCN3C(=O)c4cccc5cccc(c45)C3=O)nnc2-c2ccncc2)cc1 | 100% and 88.5% | 88.4% | 101% | 103% | 102% | 101% | 95.5% | 100% |
| CC(C)(C)NC(=O)N[C@H](C(=O)N1C[C@H]2[C@@H]([C@H]1C(=O)NC(CC1CCC1)C(=O)C(N)=O)C2(C)C)C(C)(C)C (stereo partly drawn) [Boceprevir] | 85.6% and 87.6% | 84.2% | 71.3% | 73.2% | 91.1% | 84.3% | 84% | 88.9% |
| COC(=O)[C@H](Cc1ccccc1)NC(=O)[C@@H](N)CC(=O)O [Aspartame] | 101% and 92.2% | 91.6% | 102% | 101% | 98.8% | 97.1% | 93.6% | 92.1% |
| C[C@@]1(CO)C[C@@H](O)C[C@@]2(C)[C@@H]3CC[C@](C)([C@@H](O)CO)C=C3CC[C@H]12 [Kirenol] | 98.1% and 101% | 97.7% | 89.3% | 96.2% | 107% | 104% | 94.6% | 101% |
| N[C@@H](Cc1cc(I)c(Oc2cc(I)c(O)c(I)c2)c(I)c1)C(=O)O [Levothyroxine sodium] | 89.6% and 92.8% | 106% | 102% | 104% | 92.9% | 101% | 100% | 94.3% |
| CNC(=O)c1ccc(N2C(=S)N(c3ccc(C#N)c(C(F)(F)F)c3)C(=O)C2(C)C)cc1F [MDV3100 (Enzalutamide)] | 84.9% and 91.7% | 89.2% | 90.4% | 89.1% | 89.2% | 90.3% | 83.3% | 80.3% |
| CN(C)C(=O)C(CCN1CCC(O)(c2ccc(Cl)cc2)CC1)(c1ccccc1)c1ccccc1 [Loperamide hydrochloride] | 45.5% and 54.9% | 49.4% | 55.5% | 61.6% | 58.5% | 59.7% | 44.2% | 54.9% |
| CC1OC(OC2CCC3(C)C(CCC4(C)C3C=CC3=C5CC(C)(C)CCC5(CO)C(O)CC34C)C2(C)CO)C(O)C(OC2OC(CO)C(O)C(O)C2O)C1O (stereo not drawn) [Saikosaponin B2] | 93.5% and 88.7% | 86.8% | 91.5% | 106% | 96.3% | 95.1% | 93.9% | 100% |
| CC1OC(OC2C(OC3CCC4(C)C(CCC5(C)C4CC=C4C6CC(C)(C)CCC6(C(=O)OC6OC(COC7OC(CO)C(O)C(O)C7O)C(O)C(O)C6O)CCC45C)C3(C)CO)OCC(O)C2O)C(O)C(O)C1O (stereo not drawn) [Dipsacoside B] | 101% and 103% | 104% | 97.5% | 98.2% | 106% | 98.3% | 101% | 103% |
| OC1COC(O)C(O)C1O (stereo not drawn) [L(+)-Arabinose] | 102% and 92.9% | 96.7% | 108% | 112% | 95.5% | 101% | 87.3% | 113% |
| C[C@H](NC(=O)C(=O)Nc1ccccc1C(C)(C)C)C(=O)N[C@@H](CC(=O)O)C(=O)COc1c(F)c(F)cc(F)c1F | 106% and 107% | 108% | 111% | 107% | 90.2% | 101% | 111% | 106% |
| CN1c2cc(O)c(N=NC(N)=O)cc2CC1S(=O)(=O)O (stereo not drawn) [Carbazochrome sodium sulfonate] | 99.4% and 97% | 95.2% | 92.7% | 98.7% | 97% | 99.3% | 99.1% | 106% |
| COc1cc2nc(N3CCN(C(=O)C4CCCO4)CC3)nc(N)c2cc1OC (stereo not drawn) [Terazosin HCl] | 97.7% and 96.9% | 96.6% | 99.5% | 102% | 101% | 99.2% | 103% | 104% |
| CN(C[C@@H]1COCCO1)S(=O)(=O)Nc1ccc2ccc3ncc(-c4cnn(C)c4)cc3c(=O)c2c1 | 77.6% and 96.8% | 82.6% | 74.1% | 72.6% | 20.4% | 16.7% | 41.6% | 47.3% |
| Cc1nc(-c2ccc(OCC(C)C)c(C#N)c2)sc1C(=O)O [Febuxostat (Uloric)] | 93.4% and 98.2% | 100% | 102% | 111% | 107% | 105% | 119% | 123% |
| C=CC(=O)Nc1cccc(Sc2nc(Nc3ccc(N4CCN(C)CC4)cc3)ncc2Cl)c1 | 12.7% and 13.8% | 13.8% | 0.51% | 9.17% | 0.08% | 0.12% | 0.11% | 0.45% |
| CCOC(=O)C1=C(COCCN)NC(C)=C(C(=O)OC)C1c1ccccc1Cl (stereo not drawn) [Amlodipine besylate (Norvasc)] | 79.6% and 95.8% | 84.3% | 76.8% | 78.3% | 54.7% | 59.5% | 36.2% | 44.2% |
